Results reported in PubChem BioAssay (NCI).
“And” between values parts separate entries of the source, which are not always exact repeats. Equal values may be shown once. About 79,000 compounds went through this panel and 15% of them were active in at least one assay; those are over-represented in the sample as a whole. Where a structure was tested more than once in an assay, its records may differ in their call. The source made the active and inactive calls. Cut-off read from the data, not from the text of the source: active = growth inhibition above about 70%; inactive = the rest.

Assays:
[1] = NCI Yeast Anticancer Drug Screen. Data for the rad50 strain (AID 155);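 note: 0% = growth of vehicle-only cultures of the same strain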; settings: S. cerevisiae rad50 strain growth inhibition, stronger effect = higher value
Procedure, shortened: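 Compounds were tested on a yeast strain with an engineered DNA damage repair alteration; the reported value is growth inhibition normalised to vehicle treatment.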

[2] = NCI Yeast Anticancer Drug Screen. Data for the mec2-1 strain (AID 157); settings: S. cerevisiae mec2-1 strain, stronger effect = higher value
Procedure, shortened: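 Compounds were applied to mec2-1 yeast cells. Their growth was then compared with that of vehicle-treated cultures to give growth inhibition.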

[3] = NCI Yeast Anticancer Drug Screen. Data for the sgs1 mgt1 strain (AID 161);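 note: 0% = growth of cultures given vehicle only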; settings: S. cerevisiae sgs1 mgt1 strain, stronger effect = higher value
Procedure, shortened: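 Growth of a repair-deficient yeast mutant was monitored after compound treatment and expressed as inhibition relative to vehicle-treated cultures.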

[4] = NCI Yeast Anticancer Drug Screen. Data for the cln2 rad14 strain (AID 165);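 note: 0% = growth equal to vehicle treated cultures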; settings: S. cerevisiae cln2 rad14 strain, stronger effect = higher value
Procedure, shortened: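 Strain: cln2 rad14 yeast, altered in cell cycle control and DNA damage repair. Read-out: growth inhibition vs vehicle.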

[5] = NCI Yeast Anticancer Drug Screen. Data for the bub3 strain (AID 167); settings: S. cerevisiae bub3 mutant strain, stronger effect = higher value
Procedure, shortened: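 Growth of a checkpoint-deficient yeast mutant is measured after compound exposure. Values represent inhibition relative to vehicle.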

[6] = NCI Yeast Anticancer Drug Screen. Data for the mlh1 rad18 strain (AID 175); settings: S. cerevisiae mlh1 rad18 strain growth inhibition, stronger effect = higher value
Procedure, shortened: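 A repair-deficient yeast strain is exposed to test compound, and growth is scored relative to vehicle-treated controls.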

[7] = at 5.0 µM (retest, dose inferred, filed as 0.5)
[8] = at 50.0 µM (retest, dose inferred, filed as 5.0)

## CCCCN(CCCC)C(Cl)=Nc1ccccc1
[1]; [7]
  growth inhibition: 35% (inactive)
[1]; [8]
  growth inhibition: 32% (inactive)
[1]; at 50.0 µM
  growth inhibition: 80.9% (active)
[2]; [7]
  growth inhibition: 29% (inactive)
[2]; [8]
  growth inhibition: 24% (inactive)
[2]; at 50.0 µM
  growth inhibition: 87.1% (active)
[3]; [7]
  growth inhibition: 31% (inactive)
[3]; [8]
  growth inhibition: 30% (inactive)
[3]; at 50.0 µM
  growth inhibition: 88.2% (active)
[4]; [7]
  growth inhibition: 17% (inactive)
[4]; [8]
  growth inhibition: 19% (inactive)
[4]; at 50.0 µM
  growth inhibition: 81% (active)
[5]; [7]
  growth inhibition: 33% (inactive)
[5]; [8]
  growth inhibition: 38% (inactive)
[5]; at 50.0 µM
  growth inhibition: 82.4% (active)
[6]; [7]
  growth inhibition: 39% (inactive)
[6]; [8]
  growth inhibition: 57% (inactive)
[6]; at 50.0 µM
  growth inhibition: 77.4% (active)

## c1cc2c3c(c1)ccc1cccc(c13)COC2
[1]; [7]
  growth inhibition: -21% (inactive) and -2% (inactive)
[1]; [8]
  growth inhibition: 10% (inactive) and 85% (active)
[1]; at 50.0 µM
  growth inhibition: 86.3% (active) and 98% (active)
[2]; [7]
  growth inhibition: -6% (inactive) and 9% (inactive)
[2]; [8]
  growth inhibition: -8% (inactive) and 75% (active)
[2]; at 50.0 µM
  growth inhibition: 51.1% (inactive) and 96.7% (active)
[3]; [7]
  growth inhibition: -4% (inactive) and -10% (inactive)
[3]; [8]
  growth inhibition: 20% (inactive) and 58% (inactive)
[3]; at 50.0 µM
  growth inhibition: 47.5% (inactive) and 95.8% (active)
[4]; [7]
  growth inhibition: -42% (inactive) and 4% (inactive)
[4]; [8]
  growth inhibition: -7% (inactive) and 27% (inactive)
[4]; at 50.0 µM
  growth inhibition: 69.2% (inactive) and 96.5% (active)
[5]; [7]
  growth inhibition: -13% (inactive) and -12% (inactive)
[5]; [8]
  growth inhibition: 10% (inactive) and 65% (inactive)
[5]; at 50.0 µM
  growth inhibition: 88.2% (active) and 94.9% (active)
[6]; [7]
  growth inhibition: -19% (inactive) and -11% (inactive)
[6]; [8]
  growth inhibition: 9% (inactive) and 89% (active)
[6]; at 50.0 µM
  growth inhibition: 56.5% (inactive) and 98.2% (active)

## O=S(c1cc(Br)ccc1O)c1cc(Br)ccc1O
[1]; [7]
  growth inhibition: 31% (inactive)
[1]; [8]
  growth inhibition: 99% (active)
[1]; at 50.0 µM
  growth inhibition: 99.3% (active)
[2]; [7]
  growth inhibition: 49% (inactive)
[2]; [8]
  growth inhibition: 100% (active)
[2]; at 50.0 µM
  growth inhibition: 99.7% (active)
[3]; [7]
  growth inhibition: 69% (inactive)
[3]; [8]
  growth inhibition: 99% (active)
[3]; at 50.0 µM
  growth inhibition: 99% (active)
[4]; [7]
  growth inhibition: 39% (inactive)
[4]; [8]
  growth inhibition: 99% (active)
[4]; at 50.0 µM
  growth inhibition: 99.3% (active)
[5]; [7]
  growth inhibition: 23% (inactive)
[5]; [8]
  growth inhibition: 99% (active)
[5]; at 50.0 µM
  growth inhibition: 99.3% (active)
[6]; [7]
  growth inhibition: 80% (active)
[6]; [8]
  growth inhibition: 100% (active)
[6]; at 50.0 µM
  growth inhibition: 99.5% (active)

## CCOC(=O)C(C(=O)c1ccccc1)C(=O)c1ccccc1
[1]; [7]
  growth inhibition: 29% (inactive)
[1]; [8]
  growth inhibition: 85% (active)
[1]; at 50.0 µM
  growth inhibition: -24.3% (inactive) and 90.8% (active)
[2]; [7]
  growth inhibition: 29% (inactive)
[2]; [8]
  growth inhibition: 93% (active)
[2]; at 50.0 µM
  growth inhibition: -14.4% (inactive) and 91.2% (active)
[3]; [7]
  growth inhibition: 37% (inactive)
[3]; [8]
  growth inhibition: 82% (active)
[3]; at 50.0 µM
  growth inhibition: -4.65% (inactive) and 92% (active)
[4]; [7]
  growth inhibition: 34% (inactive)
[4]; [8]
  growth inhibition: 56% (inactive)
[4]; at 50.0 µM
  growth inhibition: -21.1% (inactive) and 90.6% (active)
[5]; [7]
  growth inhibition: 35% (inactive)
[5]; [8]
  growth inhibition: 92% (active)
[5]; at 50.0 µM
  growth inhibition: -0.95% (inactive) and 90.5% (active)
[6]; [7]
  growth inhibition: 35% (inactive)
[6]; [8]
  growth inhibition: 97% (active)
[6]; at 50.0 µM
  growth inhibition: -22% (inactive) and 90.8% (active)
